# Experimental data reported in paper PMC7862700, “An all-to-all approach to the identification of sequence-specific readers for epigenetic DNA modifications on cytosine”.
# What was measured:
# Experiment in all cases: DAPPL (digital affinity profiling via proximity ligation, sequencing); 10 mM Tris-HCl pH 7.5, 50 mM NaCl, 1 mM DTT, 4% glycerol, room temperature, 30 min; GST-TFs on glutathione beads, 16-mer random dsDNA library, 0.1% formaldehyde crosslink after washing; high values mean tight binding
# FEV = biological target: T1, FEV (Homo sapiens, UniProt Q99581 1-238); details: protein: recombinant; tags: N-terminal GST; dsDNA, one strand shown
# T1 sequence: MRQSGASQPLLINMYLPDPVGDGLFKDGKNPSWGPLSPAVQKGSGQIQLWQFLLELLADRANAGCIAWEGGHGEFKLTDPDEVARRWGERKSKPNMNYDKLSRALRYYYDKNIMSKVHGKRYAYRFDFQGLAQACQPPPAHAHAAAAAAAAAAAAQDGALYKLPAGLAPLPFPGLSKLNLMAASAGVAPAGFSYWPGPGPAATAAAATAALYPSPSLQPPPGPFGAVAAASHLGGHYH
# Outline: (§1)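 Yeast served to express human transcription factors as GST fusions, which were then captured on glutathione beads and labelled with DNA barcodes. Pooled with a tag-only sample, they were incubated with 200 nmole of a 16-mer random double-stranded DNA library for 30 min at room temperature in Tris/NaCl/DTT/glycerol buffer, washed, crosslinked with 0.1% formaldehyde, ligated by proximity, amplified by PCR and sequenced. Dividing each hexamer's read frequency for a factor by its frequency for the tag-only sample gives the binding signal.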
# ETV5 = ETV5 (Homo sapiens, UniProt P41161 1-510); details: protein: recombinant; tags: N-terminal GST; dsDNA, one strand shown
# Chain of ETV5 (P41161 whole entry): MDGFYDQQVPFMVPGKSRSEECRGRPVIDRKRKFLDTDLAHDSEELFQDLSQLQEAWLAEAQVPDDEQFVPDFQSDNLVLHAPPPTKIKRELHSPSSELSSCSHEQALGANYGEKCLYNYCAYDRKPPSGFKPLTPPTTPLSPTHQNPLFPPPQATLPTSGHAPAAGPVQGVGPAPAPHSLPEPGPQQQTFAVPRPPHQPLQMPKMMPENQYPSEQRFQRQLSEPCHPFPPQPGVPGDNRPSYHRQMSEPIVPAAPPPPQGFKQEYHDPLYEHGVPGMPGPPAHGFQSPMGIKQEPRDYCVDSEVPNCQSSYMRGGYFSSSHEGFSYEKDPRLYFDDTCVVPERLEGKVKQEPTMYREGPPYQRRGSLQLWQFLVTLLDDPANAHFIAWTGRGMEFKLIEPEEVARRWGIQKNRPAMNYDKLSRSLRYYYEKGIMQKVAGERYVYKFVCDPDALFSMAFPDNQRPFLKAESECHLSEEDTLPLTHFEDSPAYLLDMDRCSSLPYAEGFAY
# Outline: as §1
# HSF1 = HSF1 (Homo sapiens, UniProt Q00613 1-529); details: protein: recombinant; tags: N-terminal GST; chain copies: 3; dsDNA, one strand shown
# Chain of HSF1 (Q00613 whole entry): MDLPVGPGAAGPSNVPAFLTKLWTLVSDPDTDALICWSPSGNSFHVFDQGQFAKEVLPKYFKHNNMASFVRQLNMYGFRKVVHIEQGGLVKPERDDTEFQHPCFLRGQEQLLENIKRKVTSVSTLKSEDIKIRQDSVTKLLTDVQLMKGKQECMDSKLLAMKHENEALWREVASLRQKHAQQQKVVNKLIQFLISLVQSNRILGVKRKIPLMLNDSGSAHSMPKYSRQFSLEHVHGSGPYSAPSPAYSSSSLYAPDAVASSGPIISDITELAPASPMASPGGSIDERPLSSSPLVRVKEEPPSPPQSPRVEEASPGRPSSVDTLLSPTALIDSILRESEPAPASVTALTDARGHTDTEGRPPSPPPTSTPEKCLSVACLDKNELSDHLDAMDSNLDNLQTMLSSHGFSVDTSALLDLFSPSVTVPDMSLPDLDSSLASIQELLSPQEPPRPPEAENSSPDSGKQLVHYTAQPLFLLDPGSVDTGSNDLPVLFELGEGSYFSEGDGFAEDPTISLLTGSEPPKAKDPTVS
# Outline: as §1
# SPIC = biological target: T2, SPIC (Homo sapiens, UniProt Q8N5J4 1-248); details: protein: recombinant; tags: N-terminal GST; dsDNA, one strand shown
# T2 sequence: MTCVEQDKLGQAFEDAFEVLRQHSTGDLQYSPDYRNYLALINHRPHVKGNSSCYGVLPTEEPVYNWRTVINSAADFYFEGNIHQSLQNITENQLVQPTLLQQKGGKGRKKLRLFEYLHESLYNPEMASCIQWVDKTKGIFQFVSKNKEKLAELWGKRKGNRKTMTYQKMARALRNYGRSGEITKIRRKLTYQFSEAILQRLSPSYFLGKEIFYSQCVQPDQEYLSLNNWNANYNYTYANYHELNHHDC
# Outline: as §1
# ELF4 = ELF4 (Homo sapiens, UniProt Q99607 1-663); details: protein: recombinant; tags: N-terminal GST; dsDNA, one strand shown
# Chain of ELF4 (Q99607 whole entry): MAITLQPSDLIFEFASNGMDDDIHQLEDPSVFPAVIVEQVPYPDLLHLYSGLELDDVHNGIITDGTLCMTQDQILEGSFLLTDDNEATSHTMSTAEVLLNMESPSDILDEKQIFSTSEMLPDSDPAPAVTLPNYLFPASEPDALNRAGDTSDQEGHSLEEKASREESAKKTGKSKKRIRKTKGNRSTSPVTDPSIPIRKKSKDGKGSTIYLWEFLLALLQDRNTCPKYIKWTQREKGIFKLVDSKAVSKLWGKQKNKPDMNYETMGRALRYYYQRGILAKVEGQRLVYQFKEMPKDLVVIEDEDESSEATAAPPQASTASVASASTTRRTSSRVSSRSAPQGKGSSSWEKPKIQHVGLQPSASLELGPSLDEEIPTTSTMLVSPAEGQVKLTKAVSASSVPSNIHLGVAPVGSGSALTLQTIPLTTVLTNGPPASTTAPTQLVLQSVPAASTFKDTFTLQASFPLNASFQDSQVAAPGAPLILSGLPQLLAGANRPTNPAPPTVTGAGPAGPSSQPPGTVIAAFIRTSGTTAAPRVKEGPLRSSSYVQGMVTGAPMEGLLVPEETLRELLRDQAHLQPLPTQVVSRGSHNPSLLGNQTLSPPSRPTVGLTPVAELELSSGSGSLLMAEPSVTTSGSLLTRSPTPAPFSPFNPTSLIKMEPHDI
# Outline: as §1
# ELK4 = biological target: T3, ELK4 (Homo sapiens, UniProt P28324-2 1-405); details: protein: recombinant; tags: N-terminal GST; dsDNA, one strand shown
# T3 sequence: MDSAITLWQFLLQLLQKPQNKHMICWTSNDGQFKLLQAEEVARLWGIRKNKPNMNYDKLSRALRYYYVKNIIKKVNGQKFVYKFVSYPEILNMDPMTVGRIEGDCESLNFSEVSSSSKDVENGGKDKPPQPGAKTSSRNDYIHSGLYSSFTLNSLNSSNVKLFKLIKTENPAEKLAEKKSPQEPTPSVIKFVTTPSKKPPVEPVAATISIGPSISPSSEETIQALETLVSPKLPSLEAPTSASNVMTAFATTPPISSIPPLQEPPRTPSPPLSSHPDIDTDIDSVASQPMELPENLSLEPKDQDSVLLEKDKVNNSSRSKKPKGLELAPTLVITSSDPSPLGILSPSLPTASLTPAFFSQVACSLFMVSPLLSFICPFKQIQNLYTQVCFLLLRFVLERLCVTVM
# Outline: as §1
# ETV2 = biological target: T4, ETV2 (Homo sapiens, UniProt O00321 1-342); details: protein: recombinant; tags: N-terminal GST; dsDNA, one strand shown
# T4 sequence: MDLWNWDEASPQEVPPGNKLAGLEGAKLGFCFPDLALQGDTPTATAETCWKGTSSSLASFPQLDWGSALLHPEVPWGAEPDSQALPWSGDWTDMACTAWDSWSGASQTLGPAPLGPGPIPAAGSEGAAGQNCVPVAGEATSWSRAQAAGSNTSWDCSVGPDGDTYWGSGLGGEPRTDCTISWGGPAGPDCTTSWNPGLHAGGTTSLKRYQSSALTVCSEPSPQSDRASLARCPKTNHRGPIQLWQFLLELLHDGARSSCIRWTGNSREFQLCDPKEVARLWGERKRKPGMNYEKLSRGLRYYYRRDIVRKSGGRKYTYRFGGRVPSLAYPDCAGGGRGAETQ
# Outline: as §1
# ELF3 = biological target: T5, ELF3 (Homo sapiens, UniProt P78545 1-371); details: protein: recombinant; tags: N-terminal GST; dsDNA, one strand shown
# T5 sequence: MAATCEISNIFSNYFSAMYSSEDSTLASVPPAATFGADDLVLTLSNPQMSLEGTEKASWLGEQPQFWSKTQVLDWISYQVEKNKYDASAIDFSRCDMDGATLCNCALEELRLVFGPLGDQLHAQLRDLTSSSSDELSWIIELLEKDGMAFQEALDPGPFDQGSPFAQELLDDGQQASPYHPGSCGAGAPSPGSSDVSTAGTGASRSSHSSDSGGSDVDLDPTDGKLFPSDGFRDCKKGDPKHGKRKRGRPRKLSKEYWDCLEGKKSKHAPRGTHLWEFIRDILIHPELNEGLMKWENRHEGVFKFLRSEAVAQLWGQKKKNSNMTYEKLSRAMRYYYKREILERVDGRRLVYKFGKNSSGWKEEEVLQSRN
# Outline: as §1
# CRX = CRX (Homo sapiens, UniProt O43186 1-299); details: protein: recombinant; tags: N-terminal GST; dsDNA, one strand shown
# Chain of CRX (O43186 whole entry): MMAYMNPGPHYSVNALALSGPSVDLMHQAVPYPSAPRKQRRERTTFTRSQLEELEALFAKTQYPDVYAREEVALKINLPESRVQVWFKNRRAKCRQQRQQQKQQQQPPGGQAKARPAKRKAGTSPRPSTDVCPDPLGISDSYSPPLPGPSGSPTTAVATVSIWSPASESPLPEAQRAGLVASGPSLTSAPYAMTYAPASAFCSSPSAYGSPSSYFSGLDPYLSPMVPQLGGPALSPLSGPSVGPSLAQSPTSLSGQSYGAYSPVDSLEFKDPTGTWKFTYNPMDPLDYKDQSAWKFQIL
# Outline: as §1
# ETV1 = ETV1 (Homo sapiens, UniProt P50549 1-477); details: protein: recombinant; tags: N-terminal GST; dsDNA, one strand shown
# Chain of ETV1 (P50549 whole entry): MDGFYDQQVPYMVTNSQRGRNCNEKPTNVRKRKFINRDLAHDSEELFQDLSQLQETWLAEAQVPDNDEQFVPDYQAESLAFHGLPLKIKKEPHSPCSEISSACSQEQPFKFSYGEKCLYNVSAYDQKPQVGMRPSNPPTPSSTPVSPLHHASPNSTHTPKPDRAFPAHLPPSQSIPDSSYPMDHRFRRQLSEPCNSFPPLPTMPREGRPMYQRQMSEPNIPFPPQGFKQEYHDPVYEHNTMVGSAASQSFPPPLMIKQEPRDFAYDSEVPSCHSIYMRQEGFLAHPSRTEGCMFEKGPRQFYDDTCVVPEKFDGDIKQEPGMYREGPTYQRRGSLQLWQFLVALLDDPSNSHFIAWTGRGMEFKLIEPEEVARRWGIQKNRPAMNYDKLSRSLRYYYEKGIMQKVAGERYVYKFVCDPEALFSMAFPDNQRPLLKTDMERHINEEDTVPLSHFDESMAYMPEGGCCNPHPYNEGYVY
# Outline: as §1
# ERF = biological target: T6, ERF (Homo sapiens, UniProt P50548 1-548); details: protein: recombinant; tags: N-terminal GST; dsDNA, one strand shown
# T6 sequence: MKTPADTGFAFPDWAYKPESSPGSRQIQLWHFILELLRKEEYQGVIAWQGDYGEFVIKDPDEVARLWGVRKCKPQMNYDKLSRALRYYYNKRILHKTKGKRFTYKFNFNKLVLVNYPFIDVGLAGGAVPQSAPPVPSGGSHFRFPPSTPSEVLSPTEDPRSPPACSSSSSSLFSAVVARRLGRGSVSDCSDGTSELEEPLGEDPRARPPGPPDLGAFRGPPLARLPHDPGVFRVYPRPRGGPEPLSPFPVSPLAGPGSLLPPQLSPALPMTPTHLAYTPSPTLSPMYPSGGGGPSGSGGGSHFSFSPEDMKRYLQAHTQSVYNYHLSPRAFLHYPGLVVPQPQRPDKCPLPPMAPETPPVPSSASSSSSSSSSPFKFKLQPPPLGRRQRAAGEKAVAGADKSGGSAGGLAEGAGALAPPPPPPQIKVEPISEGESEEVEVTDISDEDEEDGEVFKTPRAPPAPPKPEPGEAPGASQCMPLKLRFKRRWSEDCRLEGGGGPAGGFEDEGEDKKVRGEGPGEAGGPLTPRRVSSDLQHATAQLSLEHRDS
# Outline: as §1
# ETV3L = biological target: T7, ETV3L (Homo sapiens, UniProt Q6ZN32 1-361); details: protein: recombinant; tags: N-terminal GST; dsDNA, one strand shown
# T7 sequence: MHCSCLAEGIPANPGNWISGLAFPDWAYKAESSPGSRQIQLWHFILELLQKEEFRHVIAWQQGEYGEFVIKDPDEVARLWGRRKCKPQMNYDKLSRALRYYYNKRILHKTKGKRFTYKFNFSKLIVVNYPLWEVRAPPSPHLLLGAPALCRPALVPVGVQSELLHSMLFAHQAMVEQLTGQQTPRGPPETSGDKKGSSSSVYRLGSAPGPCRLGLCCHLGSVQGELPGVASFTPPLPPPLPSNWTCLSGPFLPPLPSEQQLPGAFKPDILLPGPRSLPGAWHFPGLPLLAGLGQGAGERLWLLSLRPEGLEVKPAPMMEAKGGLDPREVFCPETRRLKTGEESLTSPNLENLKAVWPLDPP
# Outline: as §1
# ETS2 = biological target: T8, ETS2 (Homo sapiens, UniProt P15036 1-469); details: protein: recombinant; tags: N-terminal GST; dsDNA, one strand shown
# T8 sequence: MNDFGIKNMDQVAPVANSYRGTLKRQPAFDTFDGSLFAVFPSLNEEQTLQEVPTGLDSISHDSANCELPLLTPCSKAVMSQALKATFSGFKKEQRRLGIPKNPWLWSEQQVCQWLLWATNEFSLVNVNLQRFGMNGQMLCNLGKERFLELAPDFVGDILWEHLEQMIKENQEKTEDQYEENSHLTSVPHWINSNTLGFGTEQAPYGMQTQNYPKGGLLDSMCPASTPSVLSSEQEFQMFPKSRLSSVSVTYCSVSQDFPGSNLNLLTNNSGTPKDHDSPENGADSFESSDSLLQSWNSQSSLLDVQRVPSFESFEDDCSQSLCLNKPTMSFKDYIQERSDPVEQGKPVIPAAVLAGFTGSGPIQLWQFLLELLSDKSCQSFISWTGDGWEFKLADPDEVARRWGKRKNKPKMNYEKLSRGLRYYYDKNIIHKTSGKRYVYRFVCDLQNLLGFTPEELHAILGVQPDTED
# Outline: as §1
# SPDEF = biological target: T9, SPDEF (Homo sapiens, UniProt O95238 1-335); details: protein: recombinant; tags: N-terminal GST; dsDNA, one strand shown
# T9 sequence: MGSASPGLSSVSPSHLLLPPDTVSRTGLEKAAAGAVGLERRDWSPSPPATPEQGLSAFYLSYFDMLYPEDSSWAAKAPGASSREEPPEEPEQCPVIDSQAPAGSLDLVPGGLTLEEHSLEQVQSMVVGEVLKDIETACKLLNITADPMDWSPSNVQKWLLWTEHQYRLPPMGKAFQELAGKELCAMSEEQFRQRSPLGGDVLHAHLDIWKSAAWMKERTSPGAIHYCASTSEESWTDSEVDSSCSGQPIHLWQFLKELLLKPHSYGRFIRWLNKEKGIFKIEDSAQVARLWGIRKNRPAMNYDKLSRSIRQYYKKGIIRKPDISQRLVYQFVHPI
# Outline: as §1
# ETV7 = biological target: T10, ETV7 (Homo sapiens, UniProt Q9Y603 1-341); details: protein: recombinant; tags: N-terminal GST; dsDNA, one strand shown
# T10 sequence: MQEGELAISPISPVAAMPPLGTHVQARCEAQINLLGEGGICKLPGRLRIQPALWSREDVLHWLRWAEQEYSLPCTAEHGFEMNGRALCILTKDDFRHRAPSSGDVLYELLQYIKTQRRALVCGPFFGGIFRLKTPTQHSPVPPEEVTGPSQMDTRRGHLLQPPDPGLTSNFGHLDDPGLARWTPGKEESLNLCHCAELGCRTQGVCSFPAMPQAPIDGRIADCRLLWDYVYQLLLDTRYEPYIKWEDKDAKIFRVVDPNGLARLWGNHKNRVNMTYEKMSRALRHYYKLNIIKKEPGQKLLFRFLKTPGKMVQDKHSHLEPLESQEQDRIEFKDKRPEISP
# Outline: as §1
# ELF5 = biological target: T11, ELF5 (Homo sapiens, UniProt Q9UKW6-2 1-255); details: protein: recombinant; tags: N-terminal GST; dsDNA, one strand shown
# T11 sequence: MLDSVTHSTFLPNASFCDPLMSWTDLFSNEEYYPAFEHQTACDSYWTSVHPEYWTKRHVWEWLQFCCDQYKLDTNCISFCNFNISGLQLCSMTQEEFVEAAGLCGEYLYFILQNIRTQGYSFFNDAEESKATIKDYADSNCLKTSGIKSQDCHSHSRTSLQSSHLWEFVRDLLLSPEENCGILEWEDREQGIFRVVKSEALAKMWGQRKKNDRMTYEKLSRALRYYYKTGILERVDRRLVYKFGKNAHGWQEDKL
# Outline: as §1
# ETV3 = biological target: T12, ETV3 (Homo sapiens, UniProt P41162-2 1-143); details: protein: recombinant; tags: N-terminal GST; dsDNA, one strand shown
# T12 sequence: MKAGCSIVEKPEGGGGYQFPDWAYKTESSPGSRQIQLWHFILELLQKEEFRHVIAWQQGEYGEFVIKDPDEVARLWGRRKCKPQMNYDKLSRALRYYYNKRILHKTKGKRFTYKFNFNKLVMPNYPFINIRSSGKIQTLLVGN
# Outline: as §1
# ETV6 = ETV6 (Homo sapiens, UniProt P41212 1-452); details: protein: recombinant; tags: N-terminal GST; dsDNA, one strand shown
# Chain of ETV6 (P41212 whole entry): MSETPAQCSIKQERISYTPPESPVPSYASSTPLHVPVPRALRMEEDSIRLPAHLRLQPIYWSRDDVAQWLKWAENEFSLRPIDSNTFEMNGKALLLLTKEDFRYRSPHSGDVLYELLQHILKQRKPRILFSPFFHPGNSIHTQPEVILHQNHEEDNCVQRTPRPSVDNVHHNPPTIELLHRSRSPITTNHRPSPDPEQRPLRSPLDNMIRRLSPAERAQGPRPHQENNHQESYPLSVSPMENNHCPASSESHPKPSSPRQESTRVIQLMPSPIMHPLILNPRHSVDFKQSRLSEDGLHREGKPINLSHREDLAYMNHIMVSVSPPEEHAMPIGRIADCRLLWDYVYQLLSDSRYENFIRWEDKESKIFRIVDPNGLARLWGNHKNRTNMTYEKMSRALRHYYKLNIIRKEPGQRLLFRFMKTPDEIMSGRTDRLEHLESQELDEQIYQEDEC
# Outline: as §1
sequence,measurement,setting,value
CGTTCT,binding signal,FEV,"1.45 fold enrichment (6-mer frequency, TF over GST control)"
same,binding signal,ETV5,"1.45 fold enrichment (6-mer frequency, TF over GST control)"
same,binding signal,HSF1,"2.27 fold enrichment (6-mer frequency, TF over GST control)"
same,binding signal,SPIC,"1.45 fold enrichment (6-mer frequency, TF over GST control)"
same,binding signal,ELF4,"1.47 fold enrichment (6-mer frequency, TF over GST control)"
same,binding signal,ELK4,"1.43 fold enrichment (6-mer frequency, TF over GST control)"
same,binding signal,ETV2,"1.39 fold enrichment (6-mer frequency, TF over GST control)"
same,binding signal,ELF3,"1.4 fold enrichment (6-mer frequency, TF over GST control)"
same,binding signal,CRX,"1.49 fold enrichment (6-mer frequency, TF over GST control)"
same,binding signal,ETV1,"1.37 fold enrichment (6-mer frequency, TF over GST control)"
same,binding signal,ERF,"1.46 fold enrichment (6-mer frequency, TF over GST control)"
same,binding signal,ETV3L,"1.51 fold enrichment (6-mer frequency, TF over GST control)"
same,binding signal,ETS2,"1.37 fold enrichment (6-mer frequency, TF over GST control)"
same,binding signal,SPDEF,"1.44 fold enrichment (6-mer frequency, TF over GST control)"
same,binding signal,ETV7,"1.56 fold enrichment (6-mer frequency, TF over GST control)"
same,binding signal,ELF5,"1.44 fold enrichment (6-mer frequency, TF over GST control)"
same,binding signal,ETV3,"1.37 fold enrichment (6-mer frequency, TF over GST control)"
same,binding signal,ETV6,"1.47 fold enrichment (6-mer frequency, TF over GST control)"
